From PubChem BioAssay
The list is not random: actives were taken first. Their share in the collection is about 18%.
HepG2 viability = counter-screen for TGF-b inhibitors: cytotoxicity in HepG2 cells; HepG2 CAGA-GFP viability, ATP luminescence, 18 h; Potency, µM (highest dose often 46.1 µM), usual class: cytotoxic; 410,000 compounds, 0.76% hits
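CellTiter-Glo luminescence gave cytotoxicity after 18 hours at 37 degrees C. The cells were HepG2 CAGA-GFP in 1% FBS DMEM, stimulated with 500 pg/mL TGF-beta after compound addition. %Activity was normalised to no-cell wells (complete cell-killing) and DMSO (no toxicity), and curves were fitted and classified.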
TGFb SMAD3 inh = TGF-b pathway inhibition; 410,000 compounds, 1.2% hits; AID 588855; Potency, µM (highest dose often 46.1 µM), usual class: inhibitors; HepG2 CAGA-GFP TGF-b/SMAD3 reporter, GFP fluorescence, 18 h; TGF-beta stimulated, 500 pg/mL final; also: nearly all actives have a fitted effect of over 65% in size
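HEPG2 CAGA-GFP reporter cells (1000/well, DMEM with 1% FBS) received compounds, then recombinant TGF-beta at 500 pg/mL final for 18 hours at 37 degrees C. Per-cell GFP summed per well was normalised to unstimulated and stimulated DMSO controls before curve fitting.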
DT40 TDP1 CPT = growth inhibition of DT40 Tdp1-/-;hTDP1 cells with camptothecin (screen for TDP1 inhibitors); 420,000 compounds, 12% hits; Potency, µM (top dose mostly 46.2 µM), actives largely listed as inhibitors; chicken DT40 Tdp1-/-;hTDP1 cells + 20 nM CPT, ATP luminescence, 48 h; also: nearly all actives have a fitted effect of over 55% in size
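Chicken DT40 Tdp1-/- cells complemented with human TDP1, 400 cells/well, exposed to compounds plus 20 nM camptothecin for at least 48 h at 37 C; viability read as ATP content by CellTiter-Glo luminescence.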
TDP1 block = TDP1 (human) enzyme inhibition | recombinant TDP1, AlphaScreen DNA substrate cleavage | Potency, µM (titrated, usually from 130 µM), hits mostly inhibitors | 350,000 compounds, 0.28% hits | AID 485290; also: nearly all actives have a fitted effect of over 40% in size
Target sequence (Q9NUW8 whole entry, looked up): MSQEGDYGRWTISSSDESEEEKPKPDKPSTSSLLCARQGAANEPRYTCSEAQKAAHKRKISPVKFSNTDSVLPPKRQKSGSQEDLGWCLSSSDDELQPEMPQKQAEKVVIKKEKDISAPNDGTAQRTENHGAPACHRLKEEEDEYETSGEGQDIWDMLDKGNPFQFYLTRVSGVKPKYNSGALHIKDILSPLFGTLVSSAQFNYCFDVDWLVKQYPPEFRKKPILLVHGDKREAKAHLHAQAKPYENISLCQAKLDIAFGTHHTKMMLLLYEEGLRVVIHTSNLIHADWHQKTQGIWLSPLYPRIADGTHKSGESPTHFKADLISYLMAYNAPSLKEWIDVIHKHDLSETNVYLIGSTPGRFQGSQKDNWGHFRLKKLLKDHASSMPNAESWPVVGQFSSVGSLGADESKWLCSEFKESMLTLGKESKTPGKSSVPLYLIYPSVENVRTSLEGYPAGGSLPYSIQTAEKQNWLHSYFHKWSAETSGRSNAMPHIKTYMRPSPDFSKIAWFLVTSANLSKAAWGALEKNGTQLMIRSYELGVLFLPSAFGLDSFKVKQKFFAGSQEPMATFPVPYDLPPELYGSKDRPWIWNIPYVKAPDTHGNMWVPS
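Recombinant E. coli-expressed Tdp1 (1 nM) preincubated with compound 15 min at RT, then 5'-biotin/3'-phosphotyrosine-FITC DNA substrate (15 nM) added for 5 min. AlphaScreen beads (10 ug/ml) added, 10 min RT; tyrosine-FITC cleavage read as signal loss.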
IL1B secr inh = blocks inflammasome-driven IL-1 beta release; THP-1 LPS/ATP IL-1B secretion, AlphaLISA, 16 h; stronger effect = lower value; activity change, % at 57.5 µM; 360,000 compounds, 4.7% hits; AID 743279; in the data active = activity change below about -50%; inconclusive = mostly about -30% to -49%
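THP-1 cells pretreated 1 hr with compounds (up to 57.5 uM final), then stimulated with LPS (250 ng/mL final) plus ATP (1.25 mM final); secreted IL-1B measured by AlphaLISA after 16 hr, decreased signal indicating inhibition.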
DT40 TDP1 no CPT = qHTS for Inhibitors of human tyrosyl-DNA phosphodiesterase 1 (TDP1): qHTS in cells in absence of CPT; DT40 Tdp1-/- hTDP1 cells, no CPT, ATP luminescence, 48 h; Potency, µM (highest dose often 46.2 µM), actives largely listed as inhibitors; 420,000 compounds, 15% hits; also: nearly all actives have a fitted effect of over 55% in size
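Chicken DT40 Tdp1-/- cells stably complemented with human TDP1 were seeded at 400 cells/well with DMSO in place of 20 nM camptothecin. After compound pinning, cells grew at least 48 hr at 37 °C; viability read by CellTiter-Glo luminescence.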
Numbers stand for hits; - = inactive; ? = inconclusive; . = no result given; [ ] = dose if it differs, or a comment. Unless noted, calls follow the shape of the dose curve; as a rule, active = well fitted curve in the direction sought with a large enough effect; inconclusive = small, poorly fitted or top-dose-only effect, or another doubt; inactive = no such curve, though single readings can be large; an effect the other way counts as inactive or inconclusive.

SMILES	HepG2 viability	TGFb SMAD3 inh	DT40 TDP1 CPT	TDP1 block	IL1B secr inh	DT40 TDP1 no CPT
COc1ccc(Cl)cc1-c1cc(C(=O)NCc2ccc(C(F)(F)F)cc2)[nH]n1	-	?	4.6µM	.	-	7.3µM
Cc1c(C(=O)NCc2ccccc2C(F)(F)F)sc(=O)n1Cc1ccc(Cl)c(Cl)c1	-	-	?	.	-72	?
CC(C)C(=O)Nc1cccc(NC(=S)NC(=O)c2ccccc2Cl)c1	-	-	?	-	-	18.4µM
Cc1ccc2[nH]c3c(N4CCc5ccccc5C4)ncnc3c2c1	-	?	2.9µM	-	-83	3.7µM
CC(=O)NCc1ccc(C(=O)CN2C(=O)NC3(CCCCC3C)C2=O)s1 (stereo not drawn)	-	-	-	-	-	-
CC(=O)c1c2c3c(cccc3n(C)c1=O)C(=O)c1ccccc1-2	-	-	-	.	-	-
O=C(OCC(=O)N1CCN(C(=O)c2ccco2)CC1)c1ccccc1C(=O)c1ccccc1	-	-	-	-	-	-
CN(C)c1cc2c(cc1NS(=O)(=O)c1ccccc1)n(C)c(=O)n2C	-	-	?	-[0.0935 µM]	-	?
CC1=C(C(=O)N(C(C)C)C(C)C)CC(CC(=O)NCCCCc2ccccc2)C(=O)N1Cc1ccccc1 (stereo not drawn)	-	?	?	.	-	23µM
CCOC(=O)N1C(=O)[C@@](CC)(c2ccccc2)N1C(=O)OCC	-	?	8.2µM	.	.	13µM
O=C(COC(=O)c1ccc(S(=O)(=O)N2CCCC2)cc1)Nc1ccc(N2CCOCC2)cc1	-	-	18µM	-	-	?
COc1ccccc1CNC(=O)c1ccccc1OCc1ccc(F)cc1	-	?	?	-	-	?
COc1cccc(CNC(=O)c2ccc3c(c2)N(C)C(=O)C2CCCCN32)c1 (stereo not drawn)	-	-	?	-	.	?
CCC(C)NC(=O)Cn1c(=O)n(CCCCC(=O)NCc2ccco2)c(=O)c2ccccc21 (stereo not drawn)	-	-	-	-	-	-
N#Cc1c(C(F)(F)F)cc(-c2cccs2)nc1SCc1ccccc1F	-	-	?	-	.	?
COc1ccc(S(=O)(=O)Nc2ccc(S(=O)(=O)NCC3CCCO3)cc2)cc1 (stereo not drawn)	-	-	-	-	-	-
Cc1ccc(CN2CCN(Cc3c[nH]c4ccccc34)CC2CCO)o1 (stereo not drawn)	-	-	7.3µM	-	-	?
Cc1ccc(-n2[nH]c(C)c(/C=N/NC(=O)c3ccc([N+](=O)[O-])cc3)c2=O)c(C)c1	.	.	.	-	.	.
COc1ccccc1-c1cccc([C@@H]2C[C@H]3[C@H](CON3C)CN2C)c1	-	-	-	.	-	-
CCOC(=O)Cn1nnnc1C(CC)N(Cc1cccs1)Cc1cc2cc(C)ccc2[nH]c1=O (stereo not drawn)	-	-	?	-	-	?
CCOC(=O)c1cc(-c2ccc(F)cc2)n(CC(=O)NC2CCCCCC2)c1C	-	-	16µM	-	.	15µM
COc1ccc(-c2cccc(NS(=O)(=O)c3cc(C(F)(F)F)ccc3Cl)c2)nn1	-	?	-	-	.	?
CCCc1ccc(S(=O)(=O)N/N=C\c2ccc3c(c2)OCO3)cc1	-	-	?	-	-	-
CCN(CC)Cc1ccc(OC)c(Cl)c1	-	?	-	-	-	-
COc1ccccc1N1CCN(C(=O)CCc2c(C)nn(-c3ccc(N4CCCC4)nn3)c2C)CC1	-	-	?	-	.	?
SMILES	HepG2 viability	TGFb SMAD3 inh	DT40 TDP1 CPT	TDP1 block	IL1B secr inh	DT40 TDP1 no CPT
CC(=O)[C@@]1(O)[C@H](O)CC2C3CCC4CC(O)CC[C@]4(C)C3CC[C@@]21C (stereo partly drawn)	.	.	-[9.04 µM]	-	.	-[9.04 µM]
Nc1cccn2c(-c3ccc(Cl)cc3)cnc12	-	-	?	-	-	18µM
O=C(CN1CCNCC1)N1CCOCC1	-	-	-	.	-	-
Cc1cc(C)nc(Nc2n[nH]c(COc3ccc4ccccc4c3)n2)n1	-	-	-	-	-	-
CCOc1ccc(-c2nnn(CC(=O)NCc3ccco3)n2)cc1OCC	-	-	-	-	-	-
CC(C)(C)OC(=O)[C@H](Cc1ccccc1)NC(=O)c1nc[nH]c1C(=O)N[C@@H](CCCCN)C(=O)OC(C)(C)C	-	-	?	-	-	16µM
CCC(C)NC(=O)c1cc(Sc2cccc(Cl)c2)nc2ccccc12 (stereo not drawn)	-	-	16µM	-	.	15µM
O=C(NNC(=O)C1CCC1)c1cccc(Cl)c1	-	-	-	-	-	-
C/C(=N\NC(=O)c1ccccc1O)c1ccc(Br)s1	-	?	15µM	-	-	?
COc1cc(/C=C(\C#N)c2nc3ccccc3[nH]2)ccc1OCc1ccc(F)cc1	-	?	-	-	.	-
COc1ccc(-n2nnnc2SCC(=O)Nc2ccc3c(c2)OCCO3)c(OC)c1	-	-	13µM	-	-	23.1µM
CC(C)c1ccc(NS(=O)(=O)c2ccc3nc(-c4ccccc4)[nH]c3c2)cc1	-	?	15µM	-	.	?
CCOc1ccc(C(C)=O)cc1COc1cccnc1[N+](=O)[O-]	-	?	6.51µM	.	-	6.51µM
CCN(C(=O)COC(=O)c1oc2ccc(OC)cc2c1C)C1CCCCC1	-	-	?	.	-	?
COc1cc2c(cc1OC)C(C)N(C(=S)NC(=O)c1ccccc1)CC2 (stereo not drawn)	-	-	?	-	-	21µM
CCOc1ccc(OCCOc2ccc(/C=C/C(=O)O)cc2OCC)cc1	-	-	-	-	-	-
Cc1ccc(NC(=O)CN(C)C(=O)c2ccccc2Cc2ccccc2)cc1	-	-	?	-	-58	?
COc1ccc(O)c(C(=O)CC(=O)c2ccccc2)c1	.	.	.	-	.	.
CCOC(=O)c1cc(-c2ccc(C)cc2)n(CCC(=O)NCCc2ccc(C)cc2)c1C	-	-	?	-	.	18µM
CSc1nc2sc3c(c2c(=O)n1C)CCC(C)C3 (stereo not drawn)	-	-	-	-	-	?
COc1cc(C(O)c2nc(-c3cccc(F)c3)cs2)ccc1F (stereo not drawn)	-	-	?	.	-	18.4µM
